{"source": "paper PMC5540273", "about": "(PLoS ONE, 2017);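 further: KINOMEscan kinase panel screen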", "data": [{"system": "BTK", "details": "concentration: 1 μM, replicates: in singlicate; n = 1", "units": {"%Inh": "%"}, "values": [{"compound": "Oc1ccc2ncnc(Nc3ccc(OCc4ccccc4)cc3)c2c1", "note": "[GI262866]", "%Inh": 4}, {"compound": "FC(F)(F)c1ccc(-c2cc(-c3c[nH]nc3-c3ccccn3)ccn2)cc1", "note": "[GW599550]", "%Inh": 0}, {"compound": "CCc1nc(-c2cccc(C)c2)c(-c2ccnc(NC(=O)c3ccccc3)c2)s1", "%Inh": 42}, {"compound": "CN1c2ccc(-c3ccc(C(=O)NCCO)cc3)cc2-c2[nH]ncc2S1(=O)=O", "%Inh": 6}, {"compound": "O=C(c1ccc(-c2cc(-c3c[nH]nc3-c3ccccn3)ccn2)cc1)N1CCCC1", "note": "[GW792479]", "%Inh": 24}, {"compound": "COc1ccc(-c2oc3ncnc(N)c3c2-c2ccc(OC)cc2)cc1", "note": "[SB-589132]", "%Inh": 54}, {"compound": "CCc1nc(-c2cccc(N(C)S(=O)(=O)c3ccccc3)c2)c(-c2ccnc(Nc3ccc(N4CCN(C(C)=O)CC4)nc3)n2)s1", "note": "[GSK1645895]", "%Inh": 0}, {"compound": "Fc1cccc(COc2ccc(Nc3ncnc4cc[nH]c34)cc2Cl)c1", "%Inh": 0}, {"compound": "Cl.c1ccc(Cn2ncc3cc(Nc4ncnc5ccccc45)ccc32)cc1", "note": "[GW273749]", "%Inh": 0}, {"compound": "COC(=O)c1cccc(NC(=O)NCCNc2ccnc(Nc3ccc(F)cc3)n2)c1", "note": "[GSK1379883]", "%Inh": 0}, {"compound": "Cl.c1ccc(Cn2ccc3cc(Nc4ncnc5ccccc45)ccc32)cc1", "note": "[GW275568]", "%Inh": 0}, {"compound": "COc1ccc(Nc2nccc(N3CCC(NC(=O)c4cccc(NC(C)=O)c4)C3)n2)cc1", "note": "(stereo not shown) [GSK1379732]", "%Inh": 36}, {"compound": "Nc1nccc2scc(-c3ccc4c(c3)CCN4C(=O)Cc3cc(F)ccc3F)c12", "note": "[GSK2587663]", "%Inh": 0}, {"compound": "Fc1ccc(Nc2nccc(-c3c(-c4ccc(Cl)cc4)nn4ncccc34)n2)cc1F", "note": "[GW829058]", "%Inh": 75}, {"compound": "CS(=O)(=O)CCNCc1ccc(-c2ccc3ncnc(Nc4ccc(OCc5ccccc5)c(Cl)c4)c3c2)o1.Cl", "note": "[GW574783]", "%Inh": 0}, {"compound": "Cn1ccc2ncnc(Oc3ccc(NC(=O)Nc4cccnc4)c(Cl)c3)c21", "%Inh": 0}, {"compound": "COc1ccc(NC(=O)c2ccc(-c3cc(-c4nnc(C)o4)ccc3C)cc2)cc1", "note": "[GW595885]", "%Inh": 0}, {"compound": "NC(=O)c1sc(-n2cnc3ccccc32)cc1OCc1ccccc1F", "note": "[GSK1024306]", "%Inh": 0}, {"compound": "Fc1ccc(-c2ncn(CCCNCc3ccccc3)c2-c2ccncc2)cc1", "%Inh": 0}, {"compound": "CCC(CC)(CC)n1cnc2c(N)ncnc21", "note": "[SKF-97620]", "%Inh": 0}, {"compound": "N#Cc1ccc(Oc2ccc(Nc3ncnc4cc[nH]c34)cc2Cl)cc1", "%Inh": 0}, {"compound": "O=C(Nc1n[nH]c2nc(-c3ccco3)c(Br)cc12)c1ccc(CN2CCCC2)cc1.O=C(O)[C@H](O)[C@@H](O)C(=O)O", "note": "[SB-742352]", "%Inh": 0}, {"compound": "O=C(NCCCN1CCCC1=O)c1cnc(NCc2cc(Cl)ccc2Cl)nc1NC1CCNCC1", "%Inh": 0}, {"compound": "O=C(Nc1ccccc1)Nc1ccc(Oc2ccc3nccn3n2)cc1", "%Inh": 0}, {"compound": "CCCc1ccc(S(=O)(=O)NC2CCN(c3ccnc(Nc4ccc(OC)cc4)n3)C2)cc1", "note": "(stereo not shown) [GSK1379737]", "%Inh": 0}, {"compound": "COC(=O)c1c(-c2ccccc2)c2cc(Cl)ccc2c(=O)n1Cc1ccc(S(C)(=O)=O)cc1", "%Inh": 25}, {"compound": "CC(C)N1CCC(n2cnc(-c3ccc(F)cc3)c2-c2ccnc(N)n2)CC1", "note": "[SB-223132]", "%Inh": 13}, {"compound": "Nc1n[nH]c2nnc(-c3ccccc3)cc12", "note": "[SB-517389]", "%Inh": 0}, {"compound": "C[C@H]1CC[C@@H](C(=O)Nc2ccccc2)CN1c1cc(-c2ccc3c(N)n[nH]c3c2)nc(N)n1", "note": "[GSK2283293]", "%Inh": 0}, {"compound": "CN1CCC(n2cnc(-c3ccc(F)cc3)c2-c2ccnc(NC3CCNCC3)n2)CC1", "note": "[SB-229482]", "%Inh": 10}, {"compound": "Fc1cccc(COc2ccc(Nc3ncnc4sc(-c5ccc[nH]5)cc34)cc2Cl)c1", "note": "[GW707818]", "%Inh": 5}, {"compound": "O=C(Nc1ccccc1F)NC1CCN(c2ccnc(Nc3ccc(F)cc3)n2)C1", "note": "(stereo not shown) [GSK1379722]", "%Inh": 12}, {"compound": "Clc1ccc(-c2cc(-c3c[nH]nc3-c3ccccn3)ccn2)cc1", "note": "[GW681251]", "%Inh": 0}, {"compound": "COc1cc2ncnc(Nc3ccc(OCc4ccccc4Br)c(Cl)c3)c2cc1OC.Cl", "note": "[GI261590]", "%Inh": 0}, {"compound": "Cl.Cl.c1ccc(-c2cc3ccncc3cc2OC2CCNCC2)cc1", "note": "[GSK1122999]", "%Inh": 0}]}, {"system": "BUB1", "details": "concentration: 1 μM, replicates: in singlicate; n = 1", "units": {"%Inh": "%"}, "values": [{"compound": "Oc1ccc2ncnc(Nc3ccc(OCc4ccccc4)cc3)c2c1", "note": "[GI262866]", "%Inh": 18}, {"compound": "FC(F)(F)c1ccc(-c2cc(-c3c[nH]nc3-c3ccccn3)ccn2)cc1", "note": "[GW599550]", "%Inh": 55}, {"compound": "CCc1nc(-c2cccc(C)c2)c(-c2ccnc(NC(=O)c3ccccc3)c2)s1", "%Inh": 17}, {"compound": "CN1c2ccc(-c3ccc(C(=O)NCCO)cc3)cc2-c2[nH]ncc2S1(=O)=O", "%Inh": 0}, {"compound": "O=C(c1ccc(-c2cc(-c3c[nH]nc3-c3ccccn3)ccn2)cc1)N1CCCC1", "note": "[GW792479]", "%Inh": 20}, {"compound": "COc1ccc(-c2oc3ncnc(N)c3c2-c2ccc(OC)cc2)cc1", "note": "[SB-589132]", "%Inh": 64}, {"compound": "CCc1nc(-c2cccc(N(C)S(=O)(=O)c3ccccc3)c2)c(-c2ccnc(Nc3ccc(N4CCN(C(C)=O)CC4)nc3)n2)s1", "note": "[GSK1645895]", "%Inh": 0}, {"compound": "Fc1cccc(COc2ccc(Nc3ncnc4cc[nH]c34)cc2Cl)c1", "%Inh": 1}, {"compound": "Cl.c1ccc(Cn2ncc3cc(Nc4ncnc5ccccc45)ccc32)cc1", "note": "[GW273749]", "%Inh": 0}, {"compound": "COC(=O)c1cccc(NC(=O)NCCNc2ccnc(Nc3ccc(F)cc3)n2)c1", "note": "[GSK1379883]", "%Inh": 10}, {"compound": "Cl.c1ccc(Cn2ccc3cc(Nc4ncnc5ccccc45)ccc32)cc1", "note": "[GW275568]", "%Inh": 0}, {"compound": "COc1ccc(Nc2nccc(N3CCC(NC(=O)c4cccc(NC(C)=O)c4)C3)n2)cc1", "note": "(stereo not shown) [GSK1379732]", "%Inh": 54}, {"compound": "Nc1nccc2scc(-c3ccc4c(c3)CCN4C(=O)Cc3cc(F)ccc3F)c12", "note": "[GSK2587663]", "%Inh": 45}, {"compound": "Fc1ccc(Nc2nccc(-c3c(-c4ccc(Cl)cc4)nn4ncccc34)n2)cc1F", "note": "[GW829058]", "%Inh": 35}, {"compound": "CS(=O)(=O)CCNCc1ccc(-c2ccc3ncnc(Nc4ccc(OCc5ccccc5)c(Cl)c4)c3c2)o1.Cl", "note": "[GW574783]", "%Inh": 26}, {"compound": "Cn1ccc2ncnc(Oc3ccc(NC(=O)Nc4cccnc4)c(Cl)c3)c21", "%Inh": 5}, {"compound": "COc1ccc(NC(=O)c2ccc(-c3cc(-c4nnc(C)o4)ccc3C)cc2)cc1", "note": "[GW595885]", "%Inh": 40}, {"compound": "NC(=O)c1sc(-n2cnc3ccccc32)cc1OCc1ccccc1F", "note": "[GSK1024306]", "%Inh": 20}, {"compound": "Fc1ccc(-c2ncn(CCCNCc3ccccc3)c2-c2ccncc2)cc1", "%Inh": 12}, {"compound": "CCC(CC)(CC)n1cnc2c(N)ncnc21", "note": "[SKF-97620]", "%Inh": 48}, {"compound": "N#Cc1ccc(Oc2ccc(Nc3ncnc4cc[nH]c34)cc2Cl)cc1", "%Inh": 12}, {"compound": "O=C(Nc1n[nH]c2nc(-c3ccco3)c(Br)cc12)c1ccc(CN2CCCC2)cc1.O=C(O)[C@H](O)[C@@H](O)C(=O)O", "note": "[SB-742352]", "%Inh": 0}, {"compound": "O=C(NCCCN1CCCC1=O)c1cnc(NCc2cc(Cl)ccc2Cl)nc1NC1CCNCC1", "%Inh": 0}, {"compound": "O=C(Nc1ccccc1)Nc1ccc(Oc2ccc3nccn3n2)cc1", "%Inh": 0}, {"compound": "CCCc1ccc(S(=O)(=O)NC2CCN(c3ccnc(Nc4ccc(OC)cc4)n3)C2)cc1", "note": "(stereo not shown) [GSK1379737]", "%Inh": 47}, {"compound": "COC(=O)c1c(-c2ccccc2)c2cc(Cl)ccc2c(=O)n1Cc1ccc(S(C)(=O)=O)cc1", "%Inh": 0}, {"compound": "CC(C)N1CCC(n2cnc(-c3ccc(F)cc3)c2-c2ccnc(N)n2)CC1", "note": "[SB-223132]", "%Inh": 15}, {"compound": "Nc1n[nH]c2nnc(-c3ccccc3)cc12", "note": "[SB-517389]", "%Inh": 0}, {"compound": "C[C@H]1CC[C@@H](C(=O)Nc2ccccc2)CN1c1cc(-c2ccc3c(N)n[nH]c3c2)nc(N)n1", "note": "[GSK2283293]", "%Inh": 49}, {"compound": "CN1CCC(n2cnc(-c3ccc(F)cc3)c2-c2ccnc(NC3CCNCC3)n2)CC1", "note": "[SB-229482]", "%Inh": 17}, {"compound": "Fc1cccc(COc2ccc(Nc3ncnc4sc(-c5ccc[nH]5)cc34)cc2Cl)c1", "note": "[GW707818]", "%Inh": 25}, {"compound": "O=C(Nc1ccccc1F)NC1CCN(c2ccnc(Nc3ccc(F)cc3)n2)C1", "note": "(stereo not shown) [GSK1379722]", "%Inh": 44}, {"compound": "Clc1ccc(-c2cc(-c3c[nH]nc3-c3ccccn3)ccn2)cc1", "note": "[GW681251]", "%Inh": 31}, {"compound": "COc1cc2ncnc(Nc3ccc(OCc4ccccc4Br)c(Cl)c3)c2cc1OC.Cl", "note": "[GI261590]", "%Inh": 66}, {"compound": "Cl.Cl.c1ccc(-c2cc3ccncc3cc2OC2CCNCC2)cc1", "note": "[GSK1122999]", "%Inh": 0}]}]}
